From PubChem BioAssay AID1490 (National Center for Advancing Translational Sciences (NCATS), 2009) come the findings set out here.

Structures are written as SMILES. Screen size: about 310,000 compounds; about 11,000 (3.5%) were called active. Another 4% or so got no clear call; they are omitted. Calls follow the shape of the dose curve; as a rule, active = well fitted inhibition curve with a large enough effect; inconclusive = small, poorly fitted or top-dose-only effect, or another doubt; inactive = no such curve, though single readings can be large or run the other way. This excerpt belongs to a sample that is enriched for actives.
Potency is read from the fitted curve at half-maximal effect.

This test concerns the target 4'-phosphopantetheinyl transferase ffp (Bacillus subtilis) (UniProt Q9F4F7). The experiment in a line: qHTS Assay for Inhibitors of Bacillus subtilis Sfp phosphopantetheinyl transferase (PPTase).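 Also: the enzyme is Sfp with the accession as filed and its product quenches rhodamine fluorescence.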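 As to largest response in the series, negative = inhibition: 0% = enzyme reaction without inhibitor and -100% = no enzyme wells.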 As to conditions: Biochemical Sfp PPTase activity. In short, it runs like this:
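Buffer: 50 mM Hepes-Na pH 7.6, 10 mM MgCl2, 0.01% Nonidet P-40, 0.01% BSA. Enzyme 15 nM, pre-exposed to compound 15 min; substrates then added and fluorescence change tracked over 30 min.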
(qHTS replaces the single test concentration by a dilution series.)
In the case of `C/C(=N\Nc1ccc(S(N)(=O)=O)cc1[N+](=O)[O-])c1cccs1`, the largest response in the series, negative = inhibition is 0.687% (inactive).
Turning to `O=C(/C=C/c1cccc(F)c1)NC1CC1`, the largest response in the series, negative = inhibition is 29.9% (inactive).
On the same count and under the same terms, in the case of `COc1ccc(OCc2n[nH]c(=S)n2N)cc1` it was -87.4% (inactive).
As to `CCOC(=O)c1ccccc1N1C(=O)C2Sc3[nH]c(=O)sc3C(/C=C/c3ccccc3)C2C1=O` (stereo not given), the Potency is 12.6 µM (active).
As for `CC(C(=O)NC1CCCCC1)N1C(=O)c2cccc3cccc1c23` (stereo not given), the largest response in the series, negative = inhibition is 4.03% (inactive).
The same measure, in the same setting: the result for `Nc1scc[n+]1Cc1cccc2cccnc12` reads 17.3% (inactive).
Still for that read-out and setting: the result for `O=C(N/N=C/c1cc(Cl)cc([N+](=O)[O-])c1O)C(O)(c1ccccc1)c1ccccc1` reads -0.479% (inactive); that for `O=C(NCC1CC1)C1(C(F)(F)F)C/C(=C\CCO)CCCO1` (stereo not given), 1.74% (inactive).
Same read-out and setting: the result for `CN1CCN(C(=O)C2C3C=CC(C3)C2C(=O)O)CC1` (stereo not given) reads -2.06% (inactive).
On to `COc1ccc(N2CCN(C(=S)Nc3ccc(S(N)(=O)=O)cc3)CC2)cc1`, for which the Potency is 11.2 µM (active).
Take `COc1ccc(CCNC(=O)c2nnc(CS(=O)(=O)c3ccccc3)o2)cc1OC`: the largest response in the series, negative = inhibition is 9.29% (inactive).
Still for that read-out and setting: the result for `Cn1c(N)c(C(=O)COC(=O)c2cc(C(F)(F)F)nc3c(C(F)(F)F)cccc23)c(=O)n(C)c1=O` reads 13.8% (inactive).
The same measure, in the same setting: in the case of `COc1ccc(C(=O)OCC(=O)Nc2cccc(C(C)=O)c2)cc1OC` it was 11.4% (inactive).
Still for that read-out and setting: the result for `CC(C)NC(=O)C(=O)N/N=C/c1ccco1` reads 13% (inactive); that for `CSCCC(NS(=O)(=O)c1ccc(C)cc1)C(=O)NCCc1c[nH]c2ccccc12` (stereo not given), 6.95% (inactive).
In the case of `Cc1ccc(-c2cc(C(=O)N/N=C/C=C/c3ccco3)c3ccccc3n2)cc1C`, the Potency is 28.2 µM (active).
Consider `CCOC(=O)[C@@H]1[C@H]2COc3cc(OC)ccc3[C@H]2N2C(=O)N(c3ccc(F)cc3)C(=O)[C@]12C`, for which the largest response in the series, negative = inhibition was 11.1% (inactive).
`COc1ccc(NC(=O)c2sc3nc(C)nc(N4CCN(c5ccccn5)CC4)c3c2C)c(OC)c1`: the largest response in the series, negative = inhibition is -8.26% (inactive).
`COC(=O)c1cc(C)sc1NC(=O)CC1Nc2ccccc2NC1=O` (stereo not given): the Potency is 79.4 µM (active).
Still for that read-out and setting: the result for `Cc1cc2nc3c(=O)n(Cc4ccccc4)c(=O)[nH]c3nc2cc1N` reads 20 µM (active).
For `COc1ccc(C2/C(=C(/O)c3ccc4c(c3)CC(C)O4)C(=O)C(=O)N2Cc2ccncc2)cc1` (stereo not given), the largest response in the series, negative = inhibition was -0.196% (inactive).
Same read-out and setting: the result for `COc1ccc(CNc2nc3c(c(=O)[nH]c(=O)n3C)n2Cc2ccccc2)cc1` reads 11.4% (inactive); that for `COc1ccccc1CCNC(=O)C1CCN(C(=O)/C=C/c2ccccc2)CC1`, -8.37% (inactive); that for `CC(O)c1nc2c(c(=O)n(C)c(=O)n2C)n1C` (stereo not given), 11.9% (inactive).
On the same count and under the same terms, in the case of `O=C(Nc1cccc(-c2nc3ccccc3[nH]2)c1)c1ccc(C(=O)Nc2cccc(-c3nc4ccccc4[nH]3)c2)cc1` it was -19.4% (inactive).
